± gives the standard deviation of the averaged measurements.
Test system: AmpC beta-lactamase (E. coli)
Assay: AmpC inhibition relative to DMSO; higher = more inhibition
Method: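 Aggregation counter-screen: inhibition of E. coli AmpC beta-lactamase (5 nM, nitrocefin substrate, 50 mM sodium phosphate pH 7.0, RT, 5 min) by KAT inhibitors at 4, 11, 33 and 100 uM, with or without 0.01% Triton X-100. Percent inhibition is relative to DMSO controls. Four technical replicates.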

[1] = 4 µM, detergent: 0.01% Triton X-100
[2] = 11 µM, detergent: 0.01% Triton X-100
[3] = 33 µM, detergent: 0.01% Triton X-100
[4] = 100 µM, detergent: 0.01% Triton X-100
[5] = 100 µM, detergent: no detergent

Compound	AmpC inhibition [1] [%]	AmpC inhibition (4 µM, detergent: no detergent) [%]	AmpC inhibition [2] [%]	AmpC inhibition (11 µM, detergent: no detergent) [%]	AmpC inhibition [3] [%]	AmpC inhibition (33 µM, detergent: no detergent) [%]	AmpC inhibition [4] [%]	AmpC inhibition [5] [%]
CCCCCOc1ccc(/C=C\c2cccc(O)c2C(=O)O)cc1	-1.02 ± 4.7	-1.47 ± 3.3	7.71 ± 5.1	27.2 ± 7.2	5.08 ± 5.7	69 ± 16	14 ± 3	99.2 ± 1.4
CNC(=O)Nc1ccc2c(c1)CC[C@@]21OC(=O)N(CC(=O)N(Cc2ccc(F)cc2)[C@@H](C)C(F)(F)F)C1=O	5.14 ± 2.9	-1.32 ± 9.8	5.67 ± 2.5	5.86 ± 3.8	-0.581 ± 4.1	-6.17 ± 3.8	-3 ± 2.8	-3.55 ± 4.8
COc1ccc(/C(Cl)=C(\C=O)c2ccc(OC)cc2)cc1	2.6 ± 2.4	17.8 ± 21	4.97 ± 1.2	3.2 ± 5.5	1.35 ± 3.3	-9.16 ± 9.6	-4.79 ± 8.1	1.57 ± 3.4
COc1cc(/C=C/c2cc(/C=C/c3ccc(O)c(OC)c3)n(-c3ccc(C(=O)[O-])cc3)n2)ccc1O.[Na+]	1.31 ± 3	-4.8 ± 14	2.98 ± 1.9	-29.6 ± 5.8	4.87 ± 2.2	-38.3 ± 23	2.96 ± 6	-2.93 ± 15
O=C(O[C@@H]1Cc2c(O)cc(O)cc2O[C@@H]1c1cc(O)c(O)c(O)c1)c1cc(O)c(O)c(O)c1	9.27 ± 1.3	11.2 ± 18	4.89 ± 2	16 ± 3.1	4.57 ± 1.2	19.6 ± 14	1.23 ± 6.1	30.2 ± 1.1

— the supplement of paper PMC10011410
